BLM inh = inhibitors of human Bloom syndrome helicase BLM; P54132; recombinant BLM DNA unwinding, fluorescence dequenching; Potency, µM (highest dose often 56.1 µM), inactives show at the top dose activity change, negative = inhibition, actives largely listed as inhibitors; hit rate 0.2% among 350,000;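 also: plate controls were vehicle for no effect and no enzyme for full effect; nearly all actives have a fitted effect of over 35% in size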
Target sequence (P54132 whole entry, looked up): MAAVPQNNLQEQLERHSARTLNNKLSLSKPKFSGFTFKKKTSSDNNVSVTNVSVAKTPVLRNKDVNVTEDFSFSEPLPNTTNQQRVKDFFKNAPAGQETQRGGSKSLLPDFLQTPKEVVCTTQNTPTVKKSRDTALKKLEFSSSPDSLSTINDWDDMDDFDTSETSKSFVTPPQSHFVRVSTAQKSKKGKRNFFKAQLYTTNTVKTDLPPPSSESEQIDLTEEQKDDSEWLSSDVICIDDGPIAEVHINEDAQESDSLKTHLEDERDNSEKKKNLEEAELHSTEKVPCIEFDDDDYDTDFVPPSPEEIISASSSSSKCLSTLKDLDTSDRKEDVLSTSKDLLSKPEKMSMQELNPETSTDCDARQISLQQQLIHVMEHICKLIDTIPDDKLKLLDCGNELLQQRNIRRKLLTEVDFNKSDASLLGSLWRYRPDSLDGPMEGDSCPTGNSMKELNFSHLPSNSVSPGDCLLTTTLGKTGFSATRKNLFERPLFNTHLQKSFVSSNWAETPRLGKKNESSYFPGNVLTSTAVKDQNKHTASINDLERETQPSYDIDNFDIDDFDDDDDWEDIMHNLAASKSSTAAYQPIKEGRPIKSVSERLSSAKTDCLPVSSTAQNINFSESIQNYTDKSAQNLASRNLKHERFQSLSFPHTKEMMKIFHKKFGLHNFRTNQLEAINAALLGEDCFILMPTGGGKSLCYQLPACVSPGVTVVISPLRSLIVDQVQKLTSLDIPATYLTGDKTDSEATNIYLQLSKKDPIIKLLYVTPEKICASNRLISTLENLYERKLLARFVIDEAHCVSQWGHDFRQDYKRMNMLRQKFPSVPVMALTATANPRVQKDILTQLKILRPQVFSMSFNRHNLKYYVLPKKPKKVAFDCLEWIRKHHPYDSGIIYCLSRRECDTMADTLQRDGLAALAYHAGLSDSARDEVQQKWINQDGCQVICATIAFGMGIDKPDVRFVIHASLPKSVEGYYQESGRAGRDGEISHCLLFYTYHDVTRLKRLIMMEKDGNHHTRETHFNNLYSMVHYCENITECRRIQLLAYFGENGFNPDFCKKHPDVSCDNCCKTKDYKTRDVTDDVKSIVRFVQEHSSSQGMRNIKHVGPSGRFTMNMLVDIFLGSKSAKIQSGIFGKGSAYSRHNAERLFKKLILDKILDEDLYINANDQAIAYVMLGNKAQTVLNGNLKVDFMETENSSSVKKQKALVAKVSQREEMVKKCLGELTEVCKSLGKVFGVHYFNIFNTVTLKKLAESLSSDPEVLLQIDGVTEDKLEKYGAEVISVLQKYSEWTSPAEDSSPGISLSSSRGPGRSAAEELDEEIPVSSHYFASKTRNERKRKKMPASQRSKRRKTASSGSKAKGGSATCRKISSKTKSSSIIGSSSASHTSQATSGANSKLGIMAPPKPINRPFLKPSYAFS
APE1 inh = blocks human APE1 abasic DNA cleavage; recombinant APE1, TAMRA/BHQ-2 abasic DNA cleavage fluorescence; Potency, µM (top dose mostly 65.8 µM), for the others: top-dose activity change, negative = inhibition, hits mostly inhibitors; P27695; hit rate 0.35% among 350,000; AID 2517;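 also: plate controls were vehicle for no effect and reference inhibitor for full effect; nearly all actives have a fitted effect of over 55% in size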
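APE1 at 0.75 nM preincubated 15 min at room temperature with compound. Reaction then started with 50 nM double-stranded THF-abasic substrate labelled with TAMRA/BHQ-2, and 525/598 nm fluorescence read kinetically. Activity taken as third-minus-first read difference, normalized to DMSO and NSC13755 controls.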
RECQ1 inh-1 = RECQ1 (human) helicase inhibition; RECQ1 DNA unwinding, red fluorescence kinetic read; AID 2549; P46063; hit rate 0.54% among 240,000; Potency, µM (top dose mostly 57.3 µM), without a hit: at the top dose activity, negative = inhibition, hits mostly inhibitors;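 also: plate controls were vehicle for no effect and no enzyme for full effect; nearly all actives have a fitted effect of over 30% in size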
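50 nM RECQ1T1 preincubated 15 min with compound in Tris pH 8.0 buffer with MgCl2, DTT, Tween-20 and 2.5 ug/ml poly(dI-dC); started with 200 nM TAMRA/BHQ-2 forked duplex and 2 mM ATP. Unwinding read as fluorescence (525/598 nm), two reads 2 h apart.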
Lamin A splicing = LMNA splicing modulation | hit rate 0.01% among 200,000 | HeLa LMNA splicing GFP/RFP minigene ratio, 48 h | Potency, µM (top dose mostly 46.1 µM), without a hit: at the highest dose ratio change, negative = inhibition, most hits filed as inhibitors; active = well fitted inhibition curve with a large enough effect in the signal ratio, with a control signal flat, not every such curve was filed as active; inconclusive = small, poorly fitted or top-dose-only effect, or effect the other way, or a change in a side signal; the % refers to the signal ratio
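Read-out is the ratio of GFP to DsRed2 object intensity, acquired by 488 nm laser-scanning cytometry on HeLa lamin A-EGFP minigene reporter cells. Compound incubation 48 hrs at 37 °C in Opti-MEM with 2% FBS; DMSO 0.5% final.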
TDP1 inh = inhibitors of human tyrosyl-DNA phosphodiesterase TDP1; Potency, µM (top dose mostly 130 µM), without a hit: at the highest dose activity change, negative = inhibition, usual class: inhibitors; recombinant TDP1, AlphaScreen DNA substrate cleavage; AID 485290; hit rate 0.28% among 350,000; Q9NUW8; also: nearly all actives have a fitted effect of over 40% in size
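E. coli-derived human Tdp1, 1 nM final. Cpd preinc 15 min RT; substrate 15 nM final, 5 min RT; AS bead mix 10 ug/ml final, 10 min RT. Signal loss = tyrosine-FITC cleavage. No-enzyme wells = max signal.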
KAT2A inh = GCN5L2 (KAT2A) acetyltransferase inhibition; hit rate 0.21% among 390,000; Potency, µM (doses to about 58.9 µM), for the others: at the top dose activity change, negative = inhibition, most hits filed as inhibitors; AID 504327; GCN5L2 HAT assay, ThioGlo1 CoA-SH fluorescence
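Titration-based screen in which CoA formation is detected via maleimide probe ThioGlo1 (50uM) turning fluorescent on thiol reaction; substrates H3(1-25) 75uM and acetyl-CoA 70uM, GCN5L2 20nM, 20 min incubation at room temperature.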
RECQ1 conf = confirmation of human RECQ1 helicase inhibitors; shares compounds with RECQ1 inh-1; hit rate 28% among 610; Potency, µM (highest dose often 229 µM), for the others: top-dose activity change, negative = inhibition, usual class: inhibitors; RECQ1 helicase DNA unwinding, fluorescence; also: nearly all actives have a fitted effect of over 45% in size
RECQ1 ADP FP = displaces ADP in a fluorescence polarization counter-screen for RECQ1 hits | shares compounds with RECQ1 inh-1 | hit rate 27% among 530 | ADP fluorescence polarization displacement counterscreen | Potency, µM (doses to about 228 µM), for inactives: top-dose activity change, negative = inhibition, most hits filed as inhibitors; also: nearly all actives have a fitted effect of over 45% in size
RECQ1 inh-2 = blocks human RECQ1 DNA unwinding; shares compounds with RECQ1 inh-1; recombinant RECQ1 DNA unwinding, red fluorescence; Potency, µM (doses to about 119 µM), for the others: at the highest dose activity, negative = inhibition, most hits filed as inhibitors; hit rate 15% among 1,100; also: nearly all actives have a fitted effect of over 50% in size
The depositor's hits bear a star; [ ] = dose if it differs, or a comment. In the library only some 0.9% were active in any assay of this set; here they are far more common. Unless noted, calls follow the shape of the dose curve; as a rule, active = well fitted curve in the direction sought with a large enough effect; inconclusive = small, poorly fitted or top-dose-only effect, or another doubt; inactive = no such curve, though single readings can be large; an effect the other way counts as inactive or inconclusive. Unless noted, % is scaled to controls: 0 for no effect and ±100 for the full control effect; potency is read from the fitted curve at half-maximal effect.

For Cc1ccc(-n2nc(-c3ccco3)cc2C(=O)O)cc1 the results were BLM inh 0%, APE1 inh inconclusive, RECQ1 inh-1 20µM*, KAT2A inh 0% and RECQ1 inh-2 inconclusive.
For C/C=C(\C)C(=O)Nc1cccc(C2=NOC3(C2)C[C@@H](C(N)=O)N(C(=O)/C(C)=C/C)C3)c1 (some centres not stated) the results were BLM inh -2%, APE1 inh 1%, RECQ1 inh-1 inactive, TDP1 inh 0% and KAT2A inh -17%.
For O=C(CSc1ncccn1)NC(=O)NCc1ccco1 the results were BLM inh -13%, APE1 inh inconclusive, RECQ1 inh-1 -11%, Lamin A splicing 2%[46 µM] and KAT2A inh -12%.
Screening CC[C@H](C(=O)[C@H](C)[C@H](O)[C@H](C)CCc1ccc(C)c(O)c1C(=O)O)[C@H]1O[C@](CC)([C@@H]2CC[C@@](O)(CC)[C@H](C)O2)C[C@H]1C returned BLM inh 0%[21.4 µM], APE1 inh -1%[21 µM], RECQ1 inh-1 -2%[25.9 µM], Lamin A splicing inconclusive, TDP1 inh 14%[21 µM] and KAT2A inh 0%[21.4 µM].
`COc1ccc(C2c3c(n(CCc4ccccc4)cnc3=N)Oc3ccc4ccccc4c32)cc1OC` (configuration not stated) gave TDP1 inh 1%.
For COc1ccc(CN(Cc2ccccc2)S(=O)(=O)c2ccccc2)cc1COc1ccc(NC(C)=O)cc1 the results were TDP1 inh 1%.
`COc1ccc(/C=C2\SC(=O)N(CC(=O)NNC(=O)c3ccccc3O)C2=O)cc1` gave BLM inh -3%, APE1 inh 16%, RECQ1 inh-1 2.8µM*, Lamin A splicing inconclusive, TDP1 inh 0%, KAT2A inh -7% and RECQ1 inh-2 inconclusive.
O=C(CSc1nnc2ccccn12)N1CCc2ccccc2C1 was read as BLM inh -2%, APE1 inh -2%, RECQ1 inh-1 -7%, Lamin A splicing -3%, TDP1 inh -2% and KAT2A inh -2%.
O=C(NCCO)c1ccc2nc(-c3ccco3)c(-c3ccco3)nc2c1 was read as BLM inh -27%, APE1 inh inconclusive, RECQ1 inh-1 -28%, Lamin A splicing -4% and KAT2A inh -7%.
Screening O=C1c2ccc3c4c(ccc(c24)C(=O)N1CCCCO)C(=O)N(CCCCO)C3=O returned BLM inh -1%, APE1 inh inconclusive, RECQ1 inh-1 7.1µM*, Lamin A splicing inconclusive, TDP1 inh 5%, KAT2A inh -6% and RECQ1 inh-2 50µM*.
Screening CC(=O)Oc1ccc(C(=O)Nc2cccc(C(=O)NC(C)(C)C)c2)cc1 returned BLM inh 1%, APE1 inh 1%, RECQ1 inh-1 -6%, Lamin A splicing inconclusive, TDP1 inh -1% and KAT2A inh -4%.
`CCn1c(SCC(=O)c2ccc(O)c(O)c2)nnc1-c1ccc(C)cc1` gave BLM inh -4%, APE1 inh inconclusive, RECQ1 inh-1 10µM*, Lamin A splicing inconclusive, TDP1 inh -4%, KAT2A inh -4%, RECQ1 conf inconclusive, RECQ1 ADP FP -14%[91.9 µM] and RECQ1 inh-2 inconclusive.
O=C(O)CCCC(=O)N1CCc2cc(S(=O)(=O)NCc3ccc(F)cc3)ccc21 was read as BLM inh -14%, APE1 inh 19%, RECQ1 inh-1 -8%, TDP1 inh 5%, KAT2A inh 2%, RECQ1 conf 12% and RECQ1 ADP FP 6%.
`O=C(CN(c1ccccc1)S(=O)(=O)c1ccccc1)NCCSCc1ccco1` gave BLM inh -27%, APE1 inh 7.9µM*, RECQ1 inh-1 14µM*, Lamin A splicing 11%, TDP1 inh 28µM*, KAT2A inh -2%, RECQ1 conf 50µM*, RECQ1 ADP FP 50µM* and RECQ1 inh-2 inconclusive.
Screening CS(=O)(=O)N(CC(=O)Nc1ccc(CC#N)cc1)c1ccc(C23CC4CC(CC(C4)C2)C3)cc1 returned BLM inh -13%, APE1 inh 5%, RECQ1 inh-1 7.9µM*, Lamin A splicing inconclusive, TDP1 inh 3%, KAT2A inh -5% and RECQ1 inh-2 inconclusive.
O=C(Nc1ccccc1)c1ccccc1NS(=O)(=O)c1ccc(Cl)s1 was read as BLM inh -5%, APE1 inh 7%, RECQ1 inh-1 10%, Lamin A splicing inconclusive, TDP1 inh 0% and KAT2A inh -11%.
`Cc1[nH][nH]c(=O)c1C(c1ccc(-c2ccc(Cl)c(Cl)c2)o1)c1c(C)[nH][nH]c1=O` gave BLM inh -26%, APE1 inh inconclusive, RECQ1 inh-1 inconclusive, Lamin A splicing -10%, TDP1 inh 13%, KAT2A inh -17% and RECQ1 inh-2 inconclusive.
Screening O=C(O)C1Cc2ccccc2CN1C(=O)CSc1nnc2ccccn12 (configuration not stated) returned BLM inh 0%, APE1 inh -2%, RECQ1 inh-1 -12%, Lamin A splicing 2%[9.22 µM], TDP1 inh -2%, KAT2A inh -2%, RECQ1 conf 12% and RECQ1 ADP FP inconclusive.
For C=C(C)C(=O)OCCOCC the results were BLM inh 0%, APE1 inh -5%, RECQ1 inh-1 -4%, TDP1 inh 7% and KAT2A inh 7%.
Screening CN(C)c1ccc(C(=O)/C=C/c2ccc(Br)cc2)cc1 returned BLM inh -4%, APE1 inh 2%, RECQ1 inh-1 inactive, Lamin A splicing 5%, TDP1 inh 1% and KAT2A inh 0%.
`O=C(O)CCC(=O)N1N=C(c2ccco2)CC1c1cccs1` (configuration not stated) gave BLM inh -2%, APE1 inh 5%, RECQ1 inh-1 -4%, Lamin A splicing -2%, TDP1 inh -3%, KAT2A inh -3%, RECQ1 conf -4% and RECQ1 ADP FP 5%.
For O=C(O)c1c(-n2cccc2)sc2c1CCCC2 the results were BLM inh 0%, APE1 inh 3%, RECQ1 inh-1 inactive, TDP1 inh 0% and KAT2A inh 4%.
